# Measured values published in the supplement of paper PMC10981050.
# Values joined by “and” are separate entries in the source; they are usually repeats but may differ in a detail not shown here. Identical values can stand only once. Counter-ions that a name gives are not always drawn.
# Experiments:
# Assay in all cases: cell viability relative to vehicle control; higher = less cytotoxic
# Conditions in all cases: 10 µM
# K562 = test system: K562
# How it was run: (§1)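 Each screen used CRISPR-edited mutant and wild-type clones from four leukaemia lines. Compounds were acoustically dispensed at a single 10 µM dose, and CellTiter-Glo luminescence was read after 48 h with the supernatant first removed. Viability was analysed in Genedata Screener and given as percent of the on-plate vehicle control.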
# MARIMO = test system: MARIMO
# How it was run: as §1
# MOLM14 = test system: MOLM14
# How it was run: as §1
# OCI-AML2 = test system: OCI-AML2
# How it was run: as §1
Structure (SMILES),cell viability (K562; SRSF2 genotype: SRSF2 P95H/wt),cell viability (K562; SRSF2 genotype: SRSF2 wt/wt) [%],cell viability (MARIMO; SRSF2 genotype: SRSF2 P95H/wt) [%],cell viability (MARIMO; SRSF2 genotype: SRSF2 wt/wt) [%],cell viability (MOLM14; SRSF2 genotype: SRSF2 P95H/wt) [%],cell viability (MOLM14; SRSF2 genotype: SRSF2 wt/wt) [%],cell viability (OCI-AML2; SRSF2 genotype: P95H/wt) [%],cell viability (OCI-AML2; SRSF2 genotype: wt/wt) [%]
CC(C)CCn1c(CN2CCN(C(=O)C3CC3)CC2)nc2c1c(=O)n(C)c(=O)n2C,105% and 116%,112,99.7,102,105,104,114,116
COCCNCc1ccc(-c2cc3nccc(Oc4ccc(NC(=O)C5(C(=O)Nc6ccc(F)cc6)CC5)cc4F)c3s2)nc1 [Sitravatinib (MGCD516)],14.2% and 25.4%,10.6,67.2,78.5,5.4,8.33,14.1,27.3
N=C1CCCN1Cc1[nH]c(=O)[nH]c(=O)c1Cl [Tipiracil hydrochloride],101% and 109%,104,109,112,110,105,102,94.7
C[C@H]1C[C@H]2[C@@H]3CCC4=CC(=O)C=C[C@]4(C)[C@@]3(F)[C@@H](O)C[C@]2(C)[C@@]1(O)C(=O)CO [Betamethasone (Celestone)],92.1% and 85.8%,89.5,86.1,98.4,92.8,86,84.4,108
CO[C@H]1C[C@@H]2CC[C@@H](C)[C@@](O)(O2)C(=O)C(=O)N2CCCC[C@H]2C(=O)O[C@H]([C@H](C)C[C@@H]2CC[C@@H](OCCO)[C@H](OC)C2)CC(=O)[C@H](C)/C=C(\C)[C@@H](O)[C@@H](OC)C(=O)[C@H](C)C[C@H](C)/C=C/C=C/C=C/1C [Everolimus (RAD001)],59.9% and 63.6%,70.4,73.8,71.6,57.4,51.4,60,61.6
Cc1ccc(Nc2nccc(N(C)c3ccc4c(C)n(C)nc4c3)n2)cc1S(N)(=O)=O [Pazopanib HCl],49.1% and 57.7%,51,54.5,46.3,36.4,39.8,28.3,33.9
OCc1ccc(O[C@@H]2O[C@H](CO)[C@@H](O)[C@H](O)[C@H]2O)cc1 [Gastrodin (Gastrodine)],102% and 101%,99.8,107,101,105,104,104,98.3
CCCSc1nc(N[C@@H]2C[C@H]2c2ccc(F)c(F)c2)c2nnn([C@@H]3C[C@H](OCCO)[C@@H](O)[C@H]3O)c2n1 [Ticagrelor],77.4% and 77.6%,70.3,86.9,86.5,74.5,85.9,71.5,70
CCOC(=O)c1ccc(O)c(OC)c1 [Ethyl Vanillate],97.5% and 92.9%,100,105,108,94.1,104,103,91.1
COc1cc2ncnc(Oc3cccc(NC(=O)Nc4cc(C(C)(C)C(F)(F)F)on4)c3)c2cc1OC,23.5% and 40.4%,24.8,79.4,85,33.8,23.7,60.3,61.5
COc1cccc2c1C(=O)c1c(O)c3c(c(O)c1C2=O)C[C@@](O)(C(=O)CO)C[C@@H]3O[C@H]1C[C@H](N)[C@H](O[C@@H]2CCCCO2)[C@H](C)O1 [Pirarubicin],9.97% and 17.9%,15.8,5.07,2.51,0.15,0.13,0.2,0.51
CCOC(=O)C1=C(C)NC(C)=C(C(=O)OCC)C1 [Diludine],99.6% and 92.2%,104,94.3,99.7,104,99.3,99.3,93.9
CC(=O)N1c2ccc(-c3ccc(C(=O)O)cc3)cc2[C@H](Nc2ccc(Cl)cc2)C[C@@H]1C,59.6% and 63.6%,74.7,23.6,28.7,16.3,14.4,7.87,17.8
COc1cc(C2Oc3cc([C@H]4Oc5cc(O)cc(O)c5C(=O)[C@@H]4O)ccc3OC2CO)ccc1O (some centres not stated) [Silibinin (Silybin)],95% and 94%,92.2,97.5,110,98.8,98.4,104,116
O=C(Nc1ccc(Cl)cc1)C1CCCN(C(=O)c2cccc(-c3ccco3)c2)C1 (configuration not stated),67.5% and 80.2%,71.6,52.6,39.4,64.4,77.1,29,43
CCCC(CCC)C(=O)O [Valproic acid],95.5% and 98.3%,106,103,100,102,102,102,95.7
CC1(C)S[C@@H]2[C@H](NC(=O)[C@H](NC(=O)N3CCNC3=O)c3ccccc3)C(=O)N2[C@H]1C(=O)O [Azlocillin sodium salt],90.4% and 87.6%,81.5,82.3,92.1,86.4,88.6,88,91.8
CCc1cc2c(cc1N1CCC(N3CCOCC3)CC1)C(C)(C)c1[nH]c3cc(C#N)ccc3c1C2=O,91.7% and 98.6%,105,63.9,86.3,66.7,80.5,71.7,52.2
CCC(=O)O[C@H]1[C@H](O[C@@H]2[C@@H](C)[C@H](O[C@H]3C[C@@](C)(OC)[C@@H](O)[C@H](C)O3)[C@@H](C)C(=O)O[C@H](CC)[C@@](C)(O)[C@H](O)[C@@H](C)C(=O)[C@H](C)C[C@@]2(C)O)O[C@H](C)C[C@@H]1N(C)C [Erythromycin estolate],92.3% and 89.5%,90.4,92.3,105,96.4,95.8,77.5,76.8
CC(C)=CCC/C(C)=C/CC/C(C)=C/CCC(=O)OC/C=C(\C)CCC=C(C)C [Gefarnate],106% and 102%,96.4,99.7,110,96.4,102,89.7,93.5

Structure (SMILES),cell viability (K562; SRSF2 genotype: SRSF2 P95H/wt),cell viability (K562; SRSF2 genotype: SRSF2 wt/wt) [%],cell viability (MARIMO; SRSF2 genotype: SRSF2 P95H/wt) [%],cell viability (MARIMO; SRSF2 genotype: SRSF2 wt/wt) [%],cell viability (MOLM14; SRSF2 genotype: SRSF2 P95H/wt) [%],cell viability (MOLM14; SRSF2 genotype: SRSF2 wt/wt) [%],cell viability (OCI-AML2; SRSF2 genotype: P95H/wt) [%],cell viability (OCI-AML2; SRSF2 genotype: wt/wt) [%]
C/C(=C\C(=O)OCCCCCCCCC(=O)O)C[C@@H]1OC[C@H](C[C@@H]2O[C@H]2[C@@H](C)[C@H](C)O)[C@@H](O)[C@H]1O [Mupirocin calcium],90.7% and 86.2%,87.5,84.3,97.9,94.2,93.4,97.3,93.5
CC(C)(CNC(=O)c1cccc(-c2noc(C(F)(F)F)n2)c1)c1coc(-c2ccccc2)n1,89.2% and 87.4%,94.5,82.1,82.6,91,96,52.5,67.2
NC(=O)c1ncn([C@@H]2O[C@H](CO)[C@@H](O)[C@H]2O)c1N [AICAR (Acadesine)],109% and 107%,109,101,110,107,118,93.1,105
CC(C)(C)C(=O)Oc1ccc(S(=O)(=O)Nc2ccccc2C(=O)NCC(=O)O)cc1 [Sivelestat sodium tetrahydrate],101% and 94.9%,102,96.7,102,106,100,96.5,99.2
CC(=O)SCC(Cc1ccccc1)C(=O)NCC(=O)OCc1ccccc1 (configuration not stated) [Racecadotril (Acetorphan)],108% and 106%,103,98.3,99,106,105,118,102
OC[C@H]1O[C@H](O[C@H]2O[C@H](CO)[C@@H](O)[C@H](O)[C@H]2O)[C@H](O)[C@@H](O)[C@@H]1O [D-(+)-Trehalose dihydrate],103% and 99.5%,102,106,111,104,108,105,108
Nc1cccc2c1C(=O)N(C1CCC(=O)NC1=O)C2=O (configuration not stated) [Pomalidomide],102% and 96.9%,88,87.4,99,88.5,93.5,120,121
O=C(O)c1cc(O)c2c(c1)[C@@H]([C@H]1c3cc(C(=O)O)cc(O)c3C(=O)c3c(O[C@@H]4O[C@H](CO)[C@@H](O)[C@H](O)[C@H]4O)cccc31)c1cccc(O[C@@H]3O[C@H](CO)[C@@H](O)[C@H](O)[C@H]3O)c1C2=O [Sennoside B],75.3% and 75.2%,81.5,79.3,88.2,76.2,75.6,77.4,87.7
OCC(CO)N[C@H]1C[C@](O)(CO)[C@@H](O)[C@H](O)[C@H]1O [Voglibose],96.2% and 91.4%,96.6,98.1,104,99.7,97.5,92.3,109
CCC[C@H](Nc1nc(-c2ccc(NC(=O)NCC)c(OC)c2)ncc1C)c1cccnc1,10.5% and 35.4%,31.9,7.27,10,1.24,1.12,0.85,2.78
Cc1cc(S(=O)(=O)O)c2c(C)ccc(C(C)C)cc1-2 [Sodium gualenate],103%,103,100,108,99,104,95.2,106
C/C(=C(/CCOC(=O)c1ccccc1)SC(=O)c1ccccc1)N(C=O)Cc1cnc(C)nc1N [Dibenzoyl Thiamine],103%,107,96.5,94,90.8,102,99.1,109
COc1cc2ncnc(Nc3ccc(O)c(Br)c3)c2cc1OC,93.8% and 101%,96.4,85.4,84.6,32.4,24.3,61.8,63.9
CC(C)(C)OC(=O)N[C@H]1CCCCC/C=C\[C@@H]2C[C@@]2(C(=O)NS(=O)(=O)C2CC2)NC(=O)[C@@H]2C[C@@H](OC(=O)N3Cc4cccc(F)c4C3)CN2C1=O [Danoprevir (ITMN-191)],97.7% and 108%,98.9,106,106,96.8,101,123,108
COC(=O)N[C@H](C(=O)N1CCC[C@H]1C(=O)Nc1ccc([C@@H]2CC[C@@H](c3ccc(NC(=O)[C@@H]4CCCN4C(=O)[C@@H](NC(=O)OC)C(C)C)cc3)N2c2ccc(C(C)(C)C)cc2)cc1)C(C)C [Ombitasvir(ABT-267)],83.3% and 81.3%,91,89.8,96.3,91.9,92.5,112,99.6
O=C(/C=C/c1cccc(S(=O)(=O)Nc2ccccc2)c1)NO [Belinostat (PXD101)],1.83% and 15.8%,5.17,8.17,13.7,0.86,0.57,2.66,4.34
CNc1ncc2cc(-c3cc(NC(=O)NCCC(C)(C)C)c(F)cc3C)c(C)nc2n1,14.9% and 29.3%,22,36.9,34.9,27.2,23.9,31.7,34.6
Cc1ccc(C(=O)Cn2c3c(sc2=N)CCCC3)cc1,88.9% and 94.2%,91.3,81.4,93.8,84,96.9,83.9,92.3
O=C1NC(=O)/C(=C/c2ccc3c(c2)OC(F)(F)O3)S1,103% and 97.1%,98.1,101,99.8,96.9,101,95.3,103
